# Laboratory results as given in PubChem BioAssay (EPA / NIEHS).
# Several values for one entry are separate records, joined by “and”; a condition that tells them apart may be missing. Equal entries are not always repeated. Some compounds were tested as several samples or in several runs, with calls that do not always agree. Activity calls are given as the source filed them. The calls were made as follows: active = hit-call score of the fitted dose curve at least 0.9, where 1 is the maximum; inactive = score below 0.9.
# Tests used:
# [1] = ATG_GRE_CIS: Attagene CIS-FACTORIAL HepG2 Assay for human Glucocorticoid Response Elements (GRE) (AID 2282947); conditions: HepG2 GRE cis-reporter, Attagene multiplex mRNA; AC50: actives raise or lower the signal unless noted; outcome: actives raise or lower the signal unless noted
# Procedure, shortened: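 Endogenous transcription factor activity is read through cis-element reporter constructs transiently transfected into HepG2 cells. After 24 h treatment, labelled RT-PCR products are resolved by capillary electrophoresis; DMSO sets baseline for bidirectional curve fitting.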
# [2] = ATG_ISRE_CIS: Attagene CIS-FACTORIAL HepG2 Assay for human Interferon Regulatory Factor 1 (IRF1) binding to an Interferon-Stimulated Response Element (ISRE) (AID 2282948); conditions: HepG2 ISRE cis-reporter (Attagene), mRNA transcription readout; actives raise or lower the signal
# Procedure, shortened: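 Transiently transfected HepG2 cells carrying cis-element reporter units, dosed 24 hours. Reporter mRNA quantified by RT-PCR, fluorescent primer extension, HpaI digestion and capillary electrophoresis. Bidirectional fitting relative to DMSO.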
# [3] = ATG_M_32_CIS: Attagene CIS-FACTORIAL HepG2 Assay for M32 Transcription Factor (Internal Marker) (AID 2282949); conditions: HepG2 Attagene cis-factorial M32 reporter, mRNA; actives raise or lower the signal;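 also: background control marker of the multiplexed CIS panel rather than a real target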
# Procedure, shortened: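 Internal background marker read-out: RT-PCR/capillary electrophoresis fluorescence of reporter transcripts from transiently transfected HepG2 cells after 24 h chemical exposure. Activity fitted bidirectionally relative to DMSO negative control.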
# [4] = ATG_M_06_CIS: Attagene CIS-FACTORIAL HepG2 Assay for M06 Transcription Factor (Internal Marker) (AID 2282950); conditions: HepG2 Attagene CIS-FACTORIAL M06 internal marker reporter; actives raise or lower the signal
# Procedure, shortened: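 Fluorescence-labelled RT-PCR products from cis-promoter reporter units, cut with HpaI and resolved by capillary electrophoresis, give the signal. Cells are human HepG2, dosed for 24 h. Serves as background control, fitted relative to DMSO.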
# [5] = biological target: Hepatocyte nuclear factor 6 (Homo sapiens) (UniProt Q9UBC0); assay: ATG_HNF6_CIS: Attagene CIS-FACTORIAL HepG2 Assay for human Hepatocyte Nuclear Factor 6 (HNF6) (AID 2282952); conditions: HepG2 Attagene cis-factorial HNF6 reporter transcription; actives raise or lower the signal
# Procedure, shortened: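 Reporter mRNA induction or loss in HepG2 after 24 h exposure; transient cis-MRTU transfection; fragments quantified by capillary electrophoresis; bidirectional analysis, DMSO as negative control.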
# [6] = biological target: Heat shock factor protein 1 (Homo sapiens) (UniProt Q00613); assay: ATG_HSE_CIS: Attagene CIS-FACTORIAL HepG2 Assay for human Heat Shock Transcription Factor 1 (HSE) (AID 2282953); conditions: HepG2 HSE cis-reporter, Attagene RNA transcription; actives raise or lower the signal
# Procedure, shortened: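 After a 24 h incubation with test chemical, transfected HepG2 cells were harvested for RNA; reporter transcripts were measured by RT-PCR and capillary electrophoresis. Values reflect gain or loss of signal relative to DMSO.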
# [7] = ATG_MRE_CIS: Attagene CIS-FACTORIAL HepG2 Assay for human Metal Responsive Element (MRE) (AID 2282954); conditions: HepG2 MRE cis-reporter transcription, Attagene multiplex; actives raise or lower the signal
# Procedure, shortened: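 Fluorescent reporter fragments separated by capillary electrophoresis give mRNA induction for the MRE unit after 24 h treatment of transfected HepG2 cells. Endogenous transcription-factor activity is read; DMSO serves as negative control and baseline.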
# [8] = ATG_PBREM_CIS: Attagene CIS-FACTORIAL HepG2 Assay for human Phenobarbital-responsive Enhancer Module (PBREM) (AID 2282955); conditions: HepG2 PBREM cis-reporter, Attagene multiplexed transcription; actives raise or lower the signal
# Procedure, shortened: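 Cells were transfected with cis-element reporter units and treated for 24 h, after which RNA was extracted and reporter transcripts measured by RT-PCR and capillary electrophoresis.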
# [9] = biological target: Hypoxia-inducible factor 1-alpha (Homo sapiens) (UniProt Q16665); assay: ATG_HIF1a_CIS: Attagene CIS-FACTORIAL HepG2 Assay for human Hypoxia Inducible Factor 1 (HIF1A) (AID 2282951); conditions: HepG2 Attagene cis-factorial HIF1a reporter transcription; actives raise or lower the signal
# Procedure, shortened: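 Fluorescence intensity of capillary-separated, 6-FAM-labelled reporter amplicons gives mRNA induction in HepG2 cells carrying transfected cis-promoter reporter units; cells exposed 24 h, responses fitted up or down from DMSO.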
# [10] = biological target: Paired box protein Pax-6 (Homo sapiens) (UniProt P26367); assay: ATG_Pax6_CIS: Attagene CIS-FACTORIAL HepG2 Assay for human Paired Box 6 (PAX6) (AID 2282956); conditions: HepG2 CIS-FACTORIAL PAX6 reporter transcription, RNA readout; actives raise or lower the signal
# Procedure, shortened: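 HepG2 cells transiently transfected with cis-promoter-driven multiplexed reporter units sensing endogenous transcription factor activity; 24 h chemical exposure. Reporter mRNA quantified by RT-PCR, 6-FAM labelling, HpaI digestion and capillary electrophoresis; bidirectional fit versus DMSO baseline.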
# Chain of Paired box protein Pax-6 (Homo sapiens) (P26367 whole entry, looked up): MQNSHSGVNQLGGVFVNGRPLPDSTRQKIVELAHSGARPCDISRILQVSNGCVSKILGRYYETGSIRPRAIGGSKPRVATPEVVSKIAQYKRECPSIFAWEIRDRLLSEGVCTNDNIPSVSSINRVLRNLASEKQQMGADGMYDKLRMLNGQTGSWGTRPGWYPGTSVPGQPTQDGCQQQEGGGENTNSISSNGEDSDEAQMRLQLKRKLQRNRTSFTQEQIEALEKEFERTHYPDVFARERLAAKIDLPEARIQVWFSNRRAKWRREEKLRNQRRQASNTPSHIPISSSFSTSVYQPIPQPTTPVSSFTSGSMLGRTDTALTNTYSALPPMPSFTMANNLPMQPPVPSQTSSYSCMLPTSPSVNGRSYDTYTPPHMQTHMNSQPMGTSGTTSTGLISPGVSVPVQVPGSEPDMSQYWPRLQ
# Chain of Hepatocyte nuclear factor 6 (Homo sapiens) (Q9UBC0 whole entry, looked up, the tested form may be a part): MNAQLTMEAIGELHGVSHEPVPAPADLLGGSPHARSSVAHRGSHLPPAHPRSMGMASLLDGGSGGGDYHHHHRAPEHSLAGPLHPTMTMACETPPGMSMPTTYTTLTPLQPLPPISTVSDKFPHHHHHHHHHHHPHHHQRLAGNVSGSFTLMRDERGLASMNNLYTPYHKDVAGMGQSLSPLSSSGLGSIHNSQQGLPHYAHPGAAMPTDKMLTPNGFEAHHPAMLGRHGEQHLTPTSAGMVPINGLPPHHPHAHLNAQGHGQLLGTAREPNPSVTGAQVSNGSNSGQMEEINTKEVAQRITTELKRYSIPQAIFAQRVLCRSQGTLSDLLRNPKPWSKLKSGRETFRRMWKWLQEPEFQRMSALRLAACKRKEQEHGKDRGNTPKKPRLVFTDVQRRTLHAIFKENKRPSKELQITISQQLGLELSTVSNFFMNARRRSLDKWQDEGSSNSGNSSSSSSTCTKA
# Chain of Hypoxia-inducible factor 1-alpha (Homo sapiens) (Q16665 whole entry, looked up): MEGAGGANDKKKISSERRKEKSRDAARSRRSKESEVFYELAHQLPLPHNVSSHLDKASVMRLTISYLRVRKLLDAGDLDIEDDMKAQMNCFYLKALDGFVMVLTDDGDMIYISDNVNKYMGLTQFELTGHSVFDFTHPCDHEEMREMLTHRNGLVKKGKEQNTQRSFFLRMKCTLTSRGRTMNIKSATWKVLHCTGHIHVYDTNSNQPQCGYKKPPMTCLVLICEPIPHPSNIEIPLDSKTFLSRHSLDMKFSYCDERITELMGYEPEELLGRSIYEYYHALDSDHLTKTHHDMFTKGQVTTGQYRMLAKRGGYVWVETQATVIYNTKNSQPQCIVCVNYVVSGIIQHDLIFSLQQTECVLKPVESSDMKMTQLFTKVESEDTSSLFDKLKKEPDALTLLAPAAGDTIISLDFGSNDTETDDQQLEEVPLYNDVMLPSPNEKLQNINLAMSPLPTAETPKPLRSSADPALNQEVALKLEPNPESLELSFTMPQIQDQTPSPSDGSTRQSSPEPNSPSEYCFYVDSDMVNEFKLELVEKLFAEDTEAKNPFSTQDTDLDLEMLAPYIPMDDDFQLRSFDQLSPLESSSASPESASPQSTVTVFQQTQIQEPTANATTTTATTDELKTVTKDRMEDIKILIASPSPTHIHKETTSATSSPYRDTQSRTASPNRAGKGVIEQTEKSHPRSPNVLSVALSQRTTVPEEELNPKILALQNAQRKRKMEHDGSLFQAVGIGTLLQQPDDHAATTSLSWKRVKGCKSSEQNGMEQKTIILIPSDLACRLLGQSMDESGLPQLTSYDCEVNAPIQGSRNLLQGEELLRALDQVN
# Chain of Heat shock factor protein 1 (Homo sapiens) (Q00613 whole entry, looked up): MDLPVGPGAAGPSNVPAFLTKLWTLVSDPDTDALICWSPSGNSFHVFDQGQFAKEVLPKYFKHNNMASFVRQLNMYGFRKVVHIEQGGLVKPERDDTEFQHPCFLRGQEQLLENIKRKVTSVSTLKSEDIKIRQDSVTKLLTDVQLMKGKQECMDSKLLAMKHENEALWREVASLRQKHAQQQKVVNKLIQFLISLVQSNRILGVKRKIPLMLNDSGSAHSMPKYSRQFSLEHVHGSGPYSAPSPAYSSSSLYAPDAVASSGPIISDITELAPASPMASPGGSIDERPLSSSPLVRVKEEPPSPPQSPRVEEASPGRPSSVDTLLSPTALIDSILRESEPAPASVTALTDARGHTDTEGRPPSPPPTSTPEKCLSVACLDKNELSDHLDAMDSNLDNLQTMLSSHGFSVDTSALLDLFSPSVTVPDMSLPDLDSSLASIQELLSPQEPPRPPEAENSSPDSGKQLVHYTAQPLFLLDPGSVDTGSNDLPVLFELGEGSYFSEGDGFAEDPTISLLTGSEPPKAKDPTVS
smiles,measurement,setting,value
Cc1ccccc1C(OCCN(C)C)c1ccccc1 (configuration not stated),outcome,[1],inactive
same,outcome,[2],inactive
same,outcome,[3],inactive
same,outcome,[4],inactive
same,outcome,[5],inactive
same,outcome,[6],inactive
same,AC50,[7],151 µM (active)
same,outcome,[7],inactive
same,outcome,[8],inactive
CCCCCCCCC1CCC(=O)O1 (configuration not stated),outcome,[1],inactive
same,outcome,[2],inactive
same,outcome,[3],inactive
same,outcome,[4],inactive
same,outcome,[9],inactive
same,outcome,[6],inactive
same,outcome,[7],inactive
same,outcome,[8],inactive
same,outcome,[10],inactive
CC1=CC(=O)c2ccccc2C1=O,outcome,[2],inactive
same,outcome,[3],inactive
same,outcome,[4],inactive
same,outcome,[9],inactive
same,outcome,[5],inactive
same,outcome,[6],inactive
same,outcome,[7],inactive
same,outcome,[8],inactive
same,outcome,[10],inactive
O=C1Cc2ccccc2N1c1c(Cl)cccc1Cl,outcome,[1],inactive
same,outcome,[2],inactive
same,outcome,[3],inactive
same,outcome,[4],inactive
same,AC50,[9],75.3 µM (active)
same,AC50,[6],130 µM (active)
same,AC50,[7],91.5 µM (active)
same,AC50,[8],1.23 µM (active)
same,outcome,[10],inactive
Cn1sccc1=O,outcome,[1],inactive
same,AC50,[2],163 µM (active)
same,outcome,[3],inactive
same,outcome,[4],inactive
same,outcome,[9],inactive
same,AC50,[6],161 µM (active)
same,outcome,[8],inactive
COC(O)c1ccccc1 (configuration not stated),outcome,[1],inactive
same,outcome,[2],inactive
same,outcome,[3],inactive
same,outcome,[4],inactive
same,outcome,[9],inactive
same,outcome,[6],inactive
same,outcome,[7],inactive
same,outcome,[8],inactive
same,outcome,[10],inactive
O=c1cc(-c2ccccc2)oc2ccc3ccccc3c12,outcome,[2],inactive
same,outcome,[3],inactive
same,outcome,[4],inactive
same,outcome,[9],inactive
same,outcome,[5],inactive
same,outcome,[6],inactive
same,outcome,[7],inactive
same,outcome,[8],inactive
same,outcome,[10],inactive
O=S(=O)(O)C(F)(F)C(F)(F)C(F)(F)C(F)(F)C(F)(F)C(F)(F)C(F)(F)C(F)(F)C(F)(F)C(F)(F)F,outcome,[1],inactive
same,outcome,[2],inactive
same,outcome,[3],inactive
same,outcome,[4],inactive
same,outcome,[9],inactive
same,outcome,[6],inactive
same,outcome,[7],inactive
same,outcome,[8],inactive
same,outcome,[10],inactive
CCOC(=O)CN[C@@H](C(=O)N1CC[C@H]1C(=O)NCc1ccc(/C(N)=N/O)cc1)C1CCCCC1,outcome,[1],inactive
same,outcome,[2],inactive
same,outcome,[3],inactive
same,outcome,[4],inactive
same,outcome,[9],inactive
same,outcome,[7],inactive
same,outcome,[8],inactive
same,outcome,[10],inactive
CCCCc1ccc2ccccc2c1S(=O)(=O)O,outcome,[1],inactive
same,outcome,[2],inactive
same,outcome,[3],inactive
same,outcome,[4],inactive
same,outcome,[9],inactive
same,outcome,[6],inactive
same,outcome,[7],inactive
same,outcome,[8],inactive
same,outcome,[10],inactive
CN(C)c1ccc(C(=C2C=CC(=[N+](C)C)C=C2)c2ccccc2)cc1,AC50,[2],1.34 µM (active) and 1.85 µM (active)
same,outcome,[3],inactive
same,outcome,[4],inactive
same,outcome,[9],inactive
same,AC50,[5],8.34 µM (active)
same,outcome,[5],inactive
same,outcome,[8],inactive
same,AC50,[10],1.43 µM (active) and 1.44 µM (active)
O=C(Nc1cccc([N+](=O)[O-])c1)c1cc2ccccc2cc1O,outcome,[2],inactive
same,outcome,[3],inactive
same,outcome,[4],inactive
same,outcome,[9],inactive
same,outcome,[5],inactive
same,outcome,[6],inactive
same,outcome,[7],inactive
same,AC50,[8],3.64 µM (active)
CC(C)(c1ccc(Oc2ccc(N)cc2)cc1)c1ccc(Oc2ccc(N)cc2)cc1,outcome,[1],inactive
same,outcome,[2],inactive
same,outcome,[3],inactive
same,outcome,[4],inactive
same,outcome,[9],inactive
same,outcome,[6],inactive
same,outcome,[8],inactive
same,outcome,[10],inactive
CCCCCCCCC(C)=O,outcome,[2],inactive
same,outcome,[3],inactive
same,outcome,[4],inactive
same,outcome,[9],inactive
same,outcome,[5],inactive
same,outcome,[6],inactive
same,outcome,[7],inactive
same,outcome,[8],inactive
same,outcome,[10],inactive
C=CC(=O)OCCN(CC)CC,outcome,[1],inactive
same,AC50,[2],44.3 µM (active)
same,outcome,[3],inactive
same,outcome,[4],inactive
same,outcome,[9],inactive
same,AC50,[6],152 µM (active)
same,outcome,[8],inactive
CCCCCc1ccc(O)cc1,outcome,[2],inactive
same,outcome,[3],inactive
same,outcome,[4],inactive
same,outcome,[9],inactive
same,outcome,[5],inactive
same,AC50,[6],33.4 µM (active)
same,outcome,[7],inactive
same,outcome,[8],inactive
same,outcome,[10],inactive
C[C@]12CC[C@@H]3c4ccc(O)cc4CC[C@H]3[C@@H]1C[C@@H](O)[C@@H]2O,outcome,[1],inactive
same,outcome,[2],inactive
same,outcome,[3],inactive
same,outcome,[4],inactive
same,outcome,[9],inactive
same,outcome,[7],inactive
COCC1CCC(CO)CC1 (configuration not stated),outcome,[1],inactive
same,outcome,[2],inactive
same,outcome,[3],inactive
same,outcome,[4],inactive
same,outcome,[9],inactive
same,outcome,[6],inactive
same,outcome,[7],inactive
same,outcome,[8],inactive
same,outcome,[10],inactive
CCCCCCCCCCCC(=O)O,AC50,[2],146 µM (active)
same,outcome,[2],inactive
same,outcome,[3],inactive
same,outcome,[4],inactive
same,outcome,[9],inactive
same,outcome,[5],inactive
same,outcome,[10],inactive
O=C1OC2(c3ccccc31)c1cc(I)c(O)c(I)c1Oc1c2cc(I)c(O)c1I,outcome,[2],inactive
same,outcome,[3],inactive
same,outcome,[4],inactive
same,AC50,[9],21.2 µM (active) and 34.4 µM (active)
same,outcome,[9],inactive
same,outcome,[5],inactive
same,AC50,[8],21 µM (active) and 18.6 µM (active)
same,outcome,[8],inactive
same,AC50,[10],37.6 µM (active)
same,outcome,[10],inactive
Oc1ccc(Cc2ccccc2O)cc1,outcome,[1],inactive
same,outcome,[2],inactive
same,outcome,[3],inactive
same,outcome,[4],inactive
same,outcome,[9],inactive
same,outcome,[7],inactive
same,outcome,[8],inactive
same,outcome,[10],inactive
NS(=O)(=O)O,outcome,[1],inactive
same,outcome,[2],inactive
same,outcome,[3],inactive
same,outcome,[4],inactive
same,outcome,[9],inactive
same,outcome,[6],inactive
same,outcome,[7],inactive
same,outcome,[8],inactive
same,outcome,[10],inactive
CS(=O)(=O)c1ccc([C@@H](CC2CCCC2)C(=O)Nc2cnccn2)cc1Cl,outcome,[1],inactive
same,AC50,[2],30.2 µM (active)
same,outcome,[3],inactive
same,outcome,[4],inactive
same,AC50,[9],64.4 µM (active)
same,AC50,[6],150 µM (active)
same,outcome,[8],inactive
same,AC50,[10],73.9 µM (active)
C=CC(F)(F)C(F)(F)C(F)(F)C(F)(F)F,outcome,[1],inactive
same,outcome,[2],inactive
same,outcome,[3],inactive
same,outcome,[4],inactive
same,outcome,[9],inactive
same,outcome,[6],inactive
same,outcome,[7],inactive
same,outcome,[8],inactive
same,outcome,[10],inactive
